Results as given in the supplement of paper PMC7366291.
Structures can show the parent of a compound that is named as a salt. ± gives the standard deviation or the standard deviation of the averaged measurements.

What was measured:
Details in all cases: 25 µM; exposure: 24-48 hpf
[1] = tested on: Danio rerio Tg(wt1b:EGFP) embryo, pronephros; test: glomerular separation, fold change vs DMSO control; higher = glomeruli further apart (abnormal)
Procedure, shortened: (§1)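 Each feature value is a fold change relative to the mean of same-day DMSO-treated embryos. Embryos of the Tg(wt1b:EGFP) zebrafish line, dechorionated, received 25 μM compound in 0.5% DMSO from 24 to 48 hpf at 28.5°C, in HEPES-buffered E3 with 0.003% PTU. Distances and angles were computed by a Fiji macro from 16 manually set reference points on maximum projections of dorsal pronephros images, and values beyond 2 SD of the feature mean were removed.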

[2] = tested on: Danio rerio Tg(wt1b:EGFP) embryo, pronephros; test: glomerular width (mean of left and right), fold change vs DMSO control; higher = wider glomerulus
Procedure, shortened: as §1

[3] = tested on: Danio rerio Tg(wt1b:EGFP) embryo, pronephros; test: fraction of imaged embryos annotated as normal kidney; higher = less nephrotoxic; extreme values may be limits of the assay
Procedure, shortened: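 The read-out is the proportion of embryos in each treatment manually annotated as normal-kidney. Exposure ran from 24 to 48 hpf at 28.5°C in 12-well plates, using dechorionated Tg(wt1b:EGFP) zebrafish embryos in 5 mM HEPES-buffered E3 with 0.003% PTU, 0.5% DMSO and 25 μM compound. For imaging, larvae were anaesthetised with tricaine, positioned dorsally in agarose-filled 96-well plates and captured by widefield fluorescence (470 nm, 10 z-slices), with scoring done on maximum projections.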

[4] = tested on: Danio rerio Tg(wt1b:EGFP) embryo, pronephros; test: pronephric angle neck segment to proximal convoluted tubule (mean of left and right), fold change vs DMSO control; higher = larger pronephric angle
Procedure, shortened: as §1

Row | Structure (SMILES) | glomerular separation [1] | glomerular width [2] | fraction of imaged embryos annotated as normal kidney [3] | pronephric angle neck segment [4]
1 | CC(C)(C)NC(=O)[C@@H]1C[C@@H]2CCCC[C@@H]2CN1C[C@@H](O)[C@H](Cc1ccccc1)NC(=O)[C@H](CC(N)=O)NC(=O)c1ccc2ccccc2n1 [Saquinavir mesylate] | 1.08 ± 0.35 | 1.04 ± 0.085 | 0.909 | 0.977 ± 0.016
2 | N[C@@H](Cc1cc(I)c(Oc2ccc(O)c(I)c2)c(I)c1)C(=O)O [Liothyronine] | 0.912 ± 0.45 | 0.9338 ± 0.0093 |  | 1.01 ± 0.018
3 | COc1cc(C(=O)N2CCOCC2)cc(OC)c1OC [Trimetozine] | 1.03 ± 0.47 | 0.984 ± 0.065 | 0.917 | 1.01 ± 0.06
4 | CC1(C)[C@@H](OC(=O)CCC(=O)O)CC[C@]2(C)[C@H]3C(=O)C=C4[C@@H]5C[C@@](C)(C(=O)O)CC[C@]5(C)CC[C@@]4(C)[C@]3(C)CC[C@@H]12 [Carbenoxolone disodium salt] | 0.718 ± 0.41 | 1.04 ± 0.031 | 0.667 | 0.9894 ± 0.0072
5 | CCOC(=O)[C@H](CCc1ccccc1)N[C@@H](C)C(=O)N1CCC[C@H]1C(=O)O [Enalapril maleate] | 0.704 ± 0.19 | 1.01 ± 0.03 | 0.667 | 0.9423 ± 0.0071
6 | OCCOCCN1CCN(C(c2ccccc2)c2ccc(Cl)cc2)CC1 (configuration not stated) [Hydroxyzine dihydrochloride] | 0.754 ± 0.2 | 1.02 ± 0.013 | 1 | 0.964 ± 0.048
7 | O=S(=O)(O)CCS [Mesna] | 0.716 ± 0.21 | 1.07 ± 0.057 | 1 | 1.07 ± 0.047
8 | CCOC(=O)[N-]c1c[n+](N2CCOCC2)no1 [Molsidomine] | 0.9 ± 0.41 | 0.9963 ± 0.0028 | 0.833 | 0.982 ± 0.013
9 | CC(=O)c1ccc(S(=O)(=O)NC(=O)NC2CCCCC2)cc1 [Acetohexamide] | 0.839 ± 0.25 | 1.05 ± 0.023 | 0.833 | 0.9767 ± 0.0092
10 | CC(=O)[C@H]1CC[C@H]2[C@@H]3CCC4=CC(=O)CC[C@]4(C)[C@H]3CC[C@]12C [Progesterone] | 3.48 ± 3.4 | 0.873 ± 0.086 | 0.364 | 1.2 ± 0.12
11 | O=C1CN(/N=C/c2ccc(-c3ccc([N+](=O)[O-])cc3)o2)C(=O)N1 [Dantrolene sodium salt] | 1.46 ± 0.66 | 0.974 ± 0.084 | 0.833 | 1.02 ± 0.016
12 | O=C(O)[C@H]1/C(=C/CO)O[C@@H]2CC(=O)N21 [Clavulanate potassium salt] | 0.835 ± 0.22 | 1.04 ± 0.032 | 0.833 | 1.001 ± 0.00045
13 | CCCCOC(=O)c1ccc(N)cc1 [Butamben] | 1.07 ± 0.41 | 1.04 ± 0.12 | 0.917 | 0.9834 ± 0.0087
14 | CN/C(=N\CCSCc1nc[nH]c1C)NC#N [Cimetidine] | 1.02 ± 0.34 | 1.051 ± 0.0067 | 0.917 | 0.926 ± 0.062
15 | C=CC(N)CCC(=O)O (configuration not stated) [Vigabatrin hydrochloride] | 0.956 ± 0.33 | 1.129 ± 0.0097 | 0.917 | 1.05 ± 0.029
16 | CC[N+](C)(C)Cc1ccccc1Br [Bretylium tosylate] | 0.631 ± 0.23 | 0.9664 ± 0.0094 | 1 | 0.982 ± 0.028
17 | O=C(Oc1cccc2cccnc12)c1ccccc1 [Benzoxiquine] | 3.04 ± 1.1 | 0.56 ± 0.11 | 0.0833 | 1.1 ± 0.022
18 | COc1cc(NC(C)CCCN)c2ncccc2c1 (configuration not stated) [Primaquine diphosphate] | 1.04 ± 0.21 | 1.04 ± 0.079 | 1 | 1.01 ± 0.074
19 | CC(C)(Sc1cc(C(C)(C)C)c(O)c(C(C)(C)C)c1)Sc1cc(C(C)(C)C)c(O)c(C(C)(C)C)c1 [Probucol] | 0.815 ± 0.18 | 0.925 ± 0.06 | 1 | 0.928 ± 0.023
20 | NS(=O)(=O)c1cc2c(cc1Cl)N=C(CSCc1ccccc1)NS2(=O)=O [Benzthiazide] | 0.917 ± 0.25 | 0.919 ± 0.05 | 0.917 | 0.965 ± 0.028
21 | Cc1cc(N)c2ccccc2[n+]1CCCCCCCCCC[n+]1c(C)cc(N)c2ccccc21 [Dequalinium dichloride] | 1 ± 0.33 | 1.02 ± 0.021 | 0.75 | 0.9864 ± 0.0034
22 | NCc1ccc(S(N)(=O)=O)cc1 [Mafenide hydrochloride] | 0.887 ± 0.27 | 1.09 ± 0.019 | 0.833 | 0.9512 ± 0.0031
23 | NC1CCN(c2nc3c(cc2F)c(=O)c(C(=O)O)cn3-c2ccc(F)cc2F)C1 (configuration not stated) [Tosufloxacin hydrochloride] | 0.995 ± 0.36 | 1.07 ± 0.074 | 0.833 | 1.038 ± 0.0028
24 | Clc1ccccc1C(c1ccccc1)(c1ccccc1)n1ccnc1 [Clotrimazole] | 2.06 ± 1.1 | 0.861 ± 0.11 | 0.583 | 1.26 ± 0.1
25 | CN1CCN2c3ccccc3Cc3ccccc3C2C1 (configuration not stated) [Mianserine hydrochloride] | 1.3 ± 0.59 | 0.983 ± 0.035 | 0.833 | 0.9786 ± 0.0076
26 | COc1ccc2cc(CCC(C)=O)ccc2c1 [Nabumetone] | 1.26 ± 0.44 | 1 ± 0.011 | 0.75 | 1.06 ± 0.038
27 | O=C1O[C@H]([C@@H](O)CO)C(O)=C1O [Ascorbic acid] | 1.08 ± 0.33 | 1.01 ± 0.09 | 0.75 | 1.03 ± 0.025
